# Laboratory results published in PubChem BioAssay.
# Unmarked numbers belong to inactive results. For some assays here: Measured potencies and affinities stand elsewhere. Calls of active or inactive are those of the source.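 Rule for the calls, unless noted: active = calcium signal ratio cut to more than 3 SD under the fully stimulated control mean yet still positive, in both repeats and the primary screen; inactive = the rest.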
# Columns and labels:
# [1] = test system: TRPC4 beta (transient receptor potential cation channel C4), mouse; assay: TRPC4 cation channel opening, retest – cell-based, Fluo4 calcium, HEK293 TRPC4beta/mu-opioid, duplicates, 10 µM, confirmation (AID 2426;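 active = fluorescence ratio normalized to control raised more than 50% in primary screen plus both repeat runs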); details: Fluo4 calcium fluorescence, at 10 µM; stronger effect = higher value
# [2] = test system: transient receptor potential cation channel C4 beta (TRPC4), mouse; assay: TRPC4 cation channel opening, second retest – cell-based, second round, Fluo4, HEK293 TRPC4beta/mu-opioid, 1 µM, confirmation (AID 2461;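 active = primary screen active and over 50% activation in each of two duplicate runs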); details: Fluo4 calcium fluorescence, at 1 µM; stronger effect = higher value
# [3] = test system: TRPC4 (transient receptor potential cation channel C4 beta), mouse; assay: potentiation of DAMGO EC20 TRPC4 response – cell-based, second round, Fluo-4, HEK293 TRPC4beta/mu-opioid, 1 µM, confirmation (AID 2554;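 active = primary screen hit whose fluorescence ratio, in both repeats, exceeds the weak agonist control mean by 3 SD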); details: DAMGO EC20, Fluo-4 calcium flux, at 1 µM; stronger effect = higher value
# [4] = test system: TRPC4 beta (transient receptor potential cation channel C4), mouse; assay: potentiation of DAMGO EC20 TRPC4 response – cell-based, Fluo-4, HEK293 TRPC4beta/mu-opioid, confirmation (AID 2555;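 active = primary screen hit whose calcium fluorescence ratio, in both repeats, exceeds the weak agonist control mean by 3 SD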); details: DAMGO EC20, Fluo-4 calcium flux, at 10 µM; stronger effect = higher value
# [5] = target: Short transient receptor potential channel 4 (Mus musculus) (UniProt Q9QUQ5); assay: blockers of DAMGO-evoked TRPC4 calcium flux – cell-based, Fluo4, HEK293 TRPC4beta/mu-opioid, confirmation (AID 2636;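 active = calcium signal cut by more than 3 SD below the full-agonist control yet still positive, in both repeats and the earlier primary screen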); details: at 10 µM; stronger effect = higher value
# [6] = target: Short transient receptor potential channel 4 (Mus musculus) (UniProt Q9QUQ5); assay: blockers of DAMGO-evoked TRPC4 calcium flux – cell-based, second round, Fluo4, HEK293 TRPC4beta/mu-opioid, 1 µM, confirmation (AID 2637); details: at 1 µM; stronger effect = higher value
# [7] = target: Short transient receptor potential channel 4 (Mus musculus) (UniProt Q9QUQ5); assay: calcium entry via TRPC4 opening agents – cell-based, HEK293 TRPC4/mu-opioid, Fluo-4 calcium, dose response (AID 434937;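 active = primary screen activator hit with a dose response curve and TRPC4 channel activation at any tested dose; inactive = no activation, no dose response, or not a primary hit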)
# [8] = target: Short transient receptor potential channel 4 (Mus musculus) (UniProt Q9QUQ5); assay: potentiation of DAMGO-evoked TRPC4 calcium signal – cell-based, HEK293 TRPC4/mu-opioid, Fluo-4 calcium, EC20 DAMGO, dose response (AID 434941;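 active = earlier screen potentiator hit that boosts the TRPC4 ion channel at some dose, with a dose response; inactive = no potentiation, no dose response, or not a prior hit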;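 note: calcium entry triggered by an EC20 dose of DAMGO at the co-expressed mu-opioid receptor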)
# [9] = target: Short transient receptor potential channel 4 (Mus musculus) (UniProt Q9QUQ5); assay: block of DAMGO-driven TRPC4 calcium entry – cell-based, HEK293 TRPC4/mu-opioid, Fluo-4 calcium, dose response (AID 434942;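 active = primary screen inhibitor hit that blocks the TRPC4 channel at some tested dose, yielding a dose curve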)
# [10] = target: Short transient receptor potential channel 6 (Mus musculus) (UniProt Q61143); assay: TRPC6 blockade by TRPC4 inhibitor hits – cell-based, HEK293, membrane potential dye, duplicate, selectivity assay for TRPC4 inhibitor project, confirmation (AID 434948;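 active = active in primary screen and both duplicates, each dropping signal beyond three positive-control SD with fluorescence still positive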); details: HEK293 TRPC6, membrane potential dye fluorescence, at 10 µM, stimulated with maximal-effect acetylcholine; stronger effect = higher value
# [11] = target: Short transient receptor potential channel 6 (Mus musculus) (UniProt Q61143); assay: TRPC6 opening by TRPC4 activator hits – cell-based, HEK293, membrane potential dye, duplicate, selectivity assay for TRPC4 activator project, confirmation (AID 434950;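 active = membrane potential signal rise above negative control mean plus 3 SD in both duplicates, also active in the earlier TRPC4 screen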); details: HEK293 TRPC6, membrane potential fluorescence, at 10 µM; activation: stronger effect = higher value; outcome: activation
# [12] = target: Short transient receptor potential channel 6 (Mus musculus) (UniProt Q61143); assay: positive modulators of mouse TRPC6 channel – HEK293 cells, membrane potential dye, duplicate, selectivity assay for TRPC4 potentiator project, confirmation (AID 434952;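 active = compound raising the membrane signal above positive-control mean plus 3 SD in both repeats, and a primary screen hit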); details: HEK293 TRPC6, membrane potential dye fluorescence, at 10 µM, maximal acetylcholine added after compound; stronger effect = higher value
# [13] = target: Short transient receptor potential channel 4 (Mus musculus) (UniProt Q9QUQ5); assay: calcium flux activators in TRPC4/5HT1a cells, counter-screen for TRPC4 activator project, cell-based, second counter screen, HEK293 TRPC4/5HT1a, Fluo-4 (AID 434977;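 active = calcium signal rise above buffer-control mean plus 5 SD in both duplicates, and also a hit in the primary screen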); details: Fluo-4 calcium flux, at 10 µM; stronger effect = higher value
# [14] = serotonin-gated TRPC4 signal block – cell-based, second counter screen, HEK293 TRPC4/5HT1a, Fluo-4, counter-screen for TRPC4 inhibitor project, confirmation (AID 434978;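 active = primary screen active whose calcium signal fell more than 3 SD beyond the full-serotonin control mean in both duplicate plates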;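 for outcome: serotonin given first at submaximal then at maximal dose after compound preincubation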); details: Fluo-4 calcium flux, at 10 µM, serotonin added to trigger calcium flux; stronger effect = higher value
# [15] = test system: TRPC4 (mouse), co-expressed with 5HT1a in HEK293; assay: enhancement of serotonin-evoked TRPC4 response – cell-based, second counter screen, HEK293 TRPC4/5HT1a, Fluo-4, counter-screen for TRPC4 potentiator project, confirmation (AID 434979;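 active = signal rise over 3 SD above mean of control wells given weak agonist, in both repeats and first screen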); details: Fluo-4 calcium flux, at 10 µM, serotonin added at its EC20 dose; stronger effect = higher value
# [16] = nonspecific calcium rise without TRPC4 – cell-based, HEK293 mu-opioid receptor line, counter-screen for TRPC4 activator project, confirmation (AID 449723;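 active = hit in primary screen, with calcium signal over 5 SD above buffer well mean in both duplicates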;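 note: counter screen cells carry the mu-opioid receptor alone and lack TRPC4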); details: HEK293 mu-opioid cells, Fluo-4 calcium fluorescence, at 10 µM; stronger effect = higher value
# [17] = nonspecific potentiation of DAMGO calcium response – cell-based, HEK293 mu-opioid receptor line, counter-screen for TRPC4 allosteric potentiator project, confirmation (AID 449724;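 active = calcium signal rise more than 3 SD above the low-dose agonist control mean, in both duplicate plates and the primary screen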); details: HEK293 mu-opioid receptor cells, Fluo-4 calcium flux, at 10 µM, compound added before EC20 DAMGO stimulus; stronger effect = higher value
# Chain of Short transient receptor potential channel 4 (Mus musculus) (Q9QUQ5 whole entry, looked up): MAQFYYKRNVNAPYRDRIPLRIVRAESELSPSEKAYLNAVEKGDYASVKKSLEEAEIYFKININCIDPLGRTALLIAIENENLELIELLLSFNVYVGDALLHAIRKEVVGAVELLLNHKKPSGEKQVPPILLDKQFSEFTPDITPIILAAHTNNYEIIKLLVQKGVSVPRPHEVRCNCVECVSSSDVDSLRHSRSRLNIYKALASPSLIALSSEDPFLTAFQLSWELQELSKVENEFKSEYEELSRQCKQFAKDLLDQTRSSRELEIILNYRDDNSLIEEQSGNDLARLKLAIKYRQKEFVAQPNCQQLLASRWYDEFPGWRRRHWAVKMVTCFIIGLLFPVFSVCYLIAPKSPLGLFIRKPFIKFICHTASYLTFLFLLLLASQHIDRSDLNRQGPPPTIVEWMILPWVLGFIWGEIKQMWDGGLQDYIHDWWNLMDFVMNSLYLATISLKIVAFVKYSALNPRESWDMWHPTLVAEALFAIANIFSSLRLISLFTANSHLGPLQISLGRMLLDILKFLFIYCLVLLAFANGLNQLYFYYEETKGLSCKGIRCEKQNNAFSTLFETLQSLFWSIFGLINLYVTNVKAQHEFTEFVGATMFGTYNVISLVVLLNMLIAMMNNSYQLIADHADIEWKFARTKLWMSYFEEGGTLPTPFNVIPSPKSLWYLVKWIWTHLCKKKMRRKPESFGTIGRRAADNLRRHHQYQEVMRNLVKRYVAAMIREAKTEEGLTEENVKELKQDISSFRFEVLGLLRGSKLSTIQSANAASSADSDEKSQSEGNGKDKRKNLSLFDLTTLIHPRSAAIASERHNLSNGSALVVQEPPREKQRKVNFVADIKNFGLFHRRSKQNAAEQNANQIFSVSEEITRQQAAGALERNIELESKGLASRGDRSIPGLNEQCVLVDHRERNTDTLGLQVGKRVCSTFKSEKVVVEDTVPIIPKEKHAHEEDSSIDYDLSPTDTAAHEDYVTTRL
# Chain of Short transient receptor potential channel 6 (Mus musculus) (Q61143 whole entry, looked up): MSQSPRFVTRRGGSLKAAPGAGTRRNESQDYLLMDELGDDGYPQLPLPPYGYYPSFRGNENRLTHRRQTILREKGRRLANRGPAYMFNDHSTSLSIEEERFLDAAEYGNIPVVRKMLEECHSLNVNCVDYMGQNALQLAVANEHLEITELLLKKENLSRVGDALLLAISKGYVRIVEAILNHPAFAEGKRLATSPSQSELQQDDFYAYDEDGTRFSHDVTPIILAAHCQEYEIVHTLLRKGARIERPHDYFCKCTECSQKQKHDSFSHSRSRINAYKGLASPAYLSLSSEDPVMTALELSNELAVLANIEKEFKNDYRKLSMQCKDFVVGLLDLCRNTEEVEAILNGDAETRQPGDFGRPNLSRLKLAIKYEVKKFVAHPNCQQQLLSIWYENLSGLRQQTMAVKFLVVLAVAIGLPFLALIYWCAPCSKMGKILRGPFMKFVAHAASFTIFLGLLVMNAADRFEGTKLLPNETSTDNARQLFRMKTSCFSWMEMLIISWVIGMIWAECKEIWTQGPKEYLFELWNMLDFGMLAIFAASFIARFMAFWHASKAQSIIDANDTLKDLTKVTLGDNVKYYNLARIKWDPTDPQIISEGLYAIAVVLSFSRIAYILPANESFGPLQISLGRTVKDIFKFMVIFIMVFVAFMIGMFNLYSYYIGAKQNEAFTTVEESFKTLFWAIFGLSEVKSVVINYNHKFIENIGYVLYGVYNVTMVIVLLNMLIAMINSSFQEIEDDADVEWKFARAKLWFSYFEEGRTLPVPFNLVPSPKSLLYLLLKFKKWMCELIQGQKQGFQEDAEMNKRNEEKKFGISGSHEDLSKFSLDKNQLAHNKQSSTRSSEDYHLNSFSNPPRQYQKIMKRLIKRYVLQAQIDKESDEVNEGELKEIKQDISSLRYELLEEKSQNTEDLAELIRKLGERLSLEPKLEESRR
compound,measurement,setting,value
Cc1ccc(-c2csc3ncnc(NCCN4CCOCC4)c23)cc1,outcome,[1],inactive
same,outcome,[2],inactive
same,outcome,[3],inactive
same,outcome,[4],inactive
same,inhibition,[5],76% (active)
same,outcome,[6],inactive
same,outcome,[7],inactive
same,outcome,[8],inactive
same,outcome,[9],inactive
same,outcome,[10],inactive
same,outcome,[11],inactive
same,outcome,[12],inactive
same,outcome,[13],inactive
same,inhibition,[14],32.6% (active)
same,outcome,[15],inactive
same,outcome,[16],inactive
same,outcome,[17],inactive
Cc1ccc(C(=O)OCCN2CCN(c3ncc(C(F)(F)F)cc3Cl)CC2)cc1,outcome,[1],inactive
same,outcome,[2],inactive
same,outcome,[3],inactive
same,potentiation,[4],9% (active)
same,outcome,[5],inactive
same,outcome,[6],inactive
same,outcome,[7],inactive
same,outcome,[8],inactive
same,outcome,[9],inactive
same,outcome,[10],inactive
same,outcome,[11],inactive
same,outcome,[12],inactive
same,outcome,[13],inactive
same,outcome,[14],inactive
same,potentiation,[15],14.3% (active)
same,outcome,[16],inactive
same,outcome,[17],inactive
CCOC(=O)C(CCCCCOc1ccc([N+](=O)[O-])cc1)C(=O)OCC,outcome,[1],inactive
same,outcome,[2],inactive
same,outcome,[3],inactive
same,potentiation,[4],10% (active)
same,outcome,[5],inactive
same,outcome,[6],inactive
same,outcome,[7],inactive
same,outcome,[8],inactive
same,outcome,[9],inactive
same,outcome,[10],inactive
same,outcome,[11],inactive
same,outcome,[12],inactive
same,outcome,[13],inactive
same,outcome,[14],inactive
same,outcome,[15],inactive
same,outcome,[16],inactive
same,outcome,[17],inactive
COc1cc(S(=O)(=O)N2CCC(N3CCCCC3)CC2)ccc1-n1cnnn1,outcome,[1],inactive
same,outcome,[2],inactive
same,potentiation,[3],12% (active)
same,potentiation,[4],8% (active)
same,outcome,[5],inactive
same,outcome,[6],inactive
same,outcome,[7],inactive
same,outcome,[8],inactive
same,outcome,[9],inactive
same,outcome,[10],inactive
same,outcome,[11],inactive
same,outcome,[12],inactive
same,outcome,[13],inactive
same,outcome,[14],inactive
same,potentiation,[15],13.4% (active)
same,outcome,[16],inactive
same,outcome,[17],inactive
